Test results reported in PubChem BioAssay AID1159580 (chemical genetic matrix, 2015).
Values joined by “and” are separate entries in the source; they are usually repeats but may differ in a detail not shown here. Identical values can stand only once. Hit rate of the full screen: of about 5,500 compounds, about 2,000 (36%) were called active. About 18% were inconclusive and are not listed. No stated cut-off is given here; in the data, active means normalized growth mostly below about 0.91 (no sharp cut-off); inconclusive means no clear call, values can overlap the other calls; inactive means mostly above about 0.92. Some of the results follow.

Test: chemical genetic growth profiling, strain panel (AID 1159580);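 further: tested at 20 µM; growth read once vehicle control cultures reached saturation at 30 °C; 1 = growth at the plate median or of vehicle wells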
Conditions: S. cerevisiae deletion strains, growth OD

Measured: normalized growth

COC(=O)C[C@H]1C(C)(C)[C@@H](O)[C@@H]2CC3=C4C=C(OC)O[C@@H](c5ccoc5)[C@]4(C)CCC3[C@@]1(C)C2=O (some centres not stated)
inactive: locus YAL021C, strain ccr4, stronger effect = lower value 0.996 | locus YAL026C, strain drs2, stronger effect = lower value 0.99 | locus YAL030W, strain snc1, stronger effect = lower value 1 | locus YBL061C, strain skt5, stronger effect = lower value 1.01 | locus YBR009C, strain hhf1, stronger effect = lower value 1.01 | locus YBR021W, strain FUR4, stronger effect = lower value 1.01 | locus YBR023C, strain chs3, stronger effect = lower value 0.997 | locus YBR171W, strain sec66, stronger effect = lower value 0.999 | locus YBR229C, strain ROT2, stronger effect = lower value 1 | locus YBR231C, strain swc5, stronger effect = lower value 1 | locus YBR279W, strain paf1, stronger effect = lower value 0.999 | locus YCL011C, strain gbp2, stronger effect = lower value 1.01 | locus YCL016C, strain dcc1, stronger effect = lower value 0.999 | locus YCL029C, strain bik1, stronger effect = lower value 0.978 | locus YCL061C, strain MRC1, stronger effect = lower value 1.01 | locus YCL069W, strain vba3, stronger effect = lower value 0.983 | locus YCR088W, strain abp1, stronger effect = lower value 0.99 | locus YDL005C, strain med2, stronger effect = lower value 0.989 | locus YDL035C, strain GPR1, stronger effect = lower value 1.01 | locus YDL040C, strain nat1, stronger effect = lower value 0.998 | locus YDL074C, strain BRE1, stronger effect = lower value 1.02 | locus YDL101C, strain DUN1, stronger effect = lower value 1 | locus YDL134C, strain PPH21, stronger effect = lower value 1.01 | locus YDL185W, strain tfp1, stronger effect = lower value 0.982 | locus YDL192W, strain arf1, stronger effect = lower value 0.991 | locus YDR001C, strain nth1, stronger effect = lower value 0.992 | locus YDR069C, strain doa4, stronger effect = lower value 0.998 | locus YDR101C, strain arx1, stronger effect = lower value 1 | locus YDR137W, strain rgp1, stronger effect = lower value 1.01 | locus YDR159W, strain sac3, stronger effect = lower value 0.998 | locus YDR162C, strain NBP2, stronger effect = lower value 0.987 | locus YDR195W, strain ref2 0.962 | locus YDR297W, strain sur2, stronger effect = lower value 0.994 | locus YDR318W, strain mcm21, stronger effect = lower value 0.995 | locus YDR334W, strain swr1, stronger effect = lower value 0.978 | locus YDR335W, strain msn5, stronger effect = lower value 0.994 | locus YDR388W, stronger effect = lower value 0.985 | locus YDR392W, strain spt3, stronger effect = lower value 0.992 | locus YDR502C, strain sam2, stronger effect = lower value 0.982 | locus YEL003W, strain gim4, stronger effect = lower value 0.994 | locus YEL037C, strain rad23, stronger effect = lower value 0.988 | locus YEL061C, strain CIN8 (second series), stronger effect = lower value 0.982 | locus YEL061C, strain CIN8, stronger effect = lower value 1 | locus YER015W, strain faa2, stronger effect = lower value 1 | locus YER016W, strain bim1, stronger effect = lower value 1.01 | locus YER110C, stronger effect = lower value 0.979 | locus YER111C, strain swi4, stronger effect = lower value 1 | locus YER155C, strain BEM2 (second series), stronger effect = lower value 1.02 | locus YER155C, strain BEM2, stronger effect = lower value 1 | locus YER167W, strain BCK2, stronger effect = lower value 1.02 | locus YFR010W, strain ubp6, stronger effect = lower value 0.982 | locus YGL078C, strain dbp3, stronger effect = lower value 0.984 | locus YGL086W, strain mad1, stronger effect = lower value 0.991 | locus YGL167C, strain pmr1, stronger effect = lower value 1.01 | locus YGL173C, strain kem1, stronger effect = lower value 1 | locus YGL227W, strain vid30, stronger effect = lower value 0.983 | locus YGL240W, strain doc1, stronger effect = lower value 1.02 | locus YGL248W, strain PDE1, stronger effect = lower value 0.999 | locus YGL253W, strain hxk2, stronger effect = lower value 0.993 | locus YGR078C, strain PAC10, stronger effect = lower value 1 | locus YGR135W, strain pre9, stronger effect = lower value 0.976 | locus YGR252W, strain gcn5, stronger effect = lower value 0.994 | locus YHR013C, strain ard1, stronger effect = lower value 1.01 | locus YHR027C, strain rpn1, stronger effect = lower value 0.994 | locus YHR030C, strain SLT2, stronger effect = lower value 0.96 | locus YHR079C, strain IRE1 (second series), stronger effect = lower value 0.992 | locus YHR079C, strain IRE1, stronger effect = lower value 0.968 | locus YHR094C, strain hxt1, stronger effect = lower value 0.987 | locus YHR129C, strain ARP1, stronger effect = lower value 1 | locus YHR142W, strain chs7, stronger effect = lower value 0.977 | locus YHR200W, strain rpn10, stronger effect = lower value 0.988 | locus YIL066C, strain RNR3, stronger effect = lower value 1.02 | locus YIL073C, strain SPO22, stronger effect = lower value 0.981 | locus YIL125W, strain kgd1, stronger effect = lower value 0.991 | locus YIR030C, strain dcg1, stronger effect = lower value 0.992 | locus YJL092W, strain hpr5, stronger effect = lower value 0.993 | locus YJL095W, strain BCK1 (second series), stronger effect = lower value 1 | locus YJL095W, strain BCK1, stronger effect = lower value 0.996 and 0.97 | locus YJL115W, strain asf1, stronger effect = lower value 0.985 | locus YJL129C, strain trk1, stronger effect = lower value 0.97 | locus YJL134W, strain LCB3, stronger effect = lower value 1.01 | locus YJL154C, strain vps35, stronger effect = lower value 0.978 | locus YJL164C, strain tpk1, stronger effect = lower value 0.997 | locus YJL166W, strain qcr8, stronger effect = lower value 0.995 | locus YJL168C, strain set2, stronger effect = lower value 0.983 | locus YJL187C, strain SWE1 (second series), stronger effect = lower value 1.01 | locus YJR043C, strain POL32, stronger effect = lower value 1.04 | locus YJR066W, strain TOR1, stronger effect = lower value 0.92 | locus YKL009W, strain mrt4, stronger effect = lower value 0.986 | locus YKL068W, stronger effect = lower value 0.996 | locus YKL085W, strain MDH1 (second series), stronger effect = lower value 0.975 | locus YKL085W, strain MDH1, stronger effect = lower value 0.975 | locus YKL160W, strain elf1, stronger effect = lower value 1.01 | locus YKL190W, strain CNB1, stronger effect = lower value 1 | locus YKR001C, strain vps1, stronger effect = lower value 0.992 | locus YKR026C, strain gcn3, stronger effect = lower value 0.972 | locus YKR091W, strain srl3, stronger effect = lower value 1 | locus YLL001W, strain dnm1, stronger effect = lower value 1 | locus YLL026W, stronger effect = lower value 1.01 | locus YLL041C, strain sdh2, stronger effect = lower value 1.02 | locus YLR027C, strain aat2, stronger effect = lower value 1 | locus YLR039C, strain RIC1, stronger effect = lower value 0.935 | locus YLR058C, strain SHM2, stronger effect = lower value 1.01 | locus YLR102C, strain apc9, stronger effect = lower value 0.987 | locus YLR113W, strain HOG1, stronger effect = lower value 0.998 | locus YLR221C, strain rsa3, stronger effect = lower value 0.998 | locus YLR258W, strain gsy2, stronger effect = lower value 0.993 | locus YLR262C, strain YPT6 (second series), stronger effect = lower value 0.959 | locus YLR262C, strain YPT6, stronger effect = lower value 0.857 | locus YLR268W, strain sec22, stronger effect = lower value 0.997 | locus YLR320W, strain mms22, stronger effect = lower value 1 | locus YLR342W, strain FKS1 (second series), stronger effect = lower value 1.02 | locus YLR342W, strain FKS1, stronger effect = lower value 0.999 | locus YLR357W, strain rsc2, stronger effect = lower value 1.01 | locus YLR370C, strain arc18, stronger effect = lower value 0.993 | locus YLR371W, strain rom2, stronger effect = lower value 0.983 | locus YLR384C, strain iki3, stronger effect = lower value 1 | locus YLR418C, strain cdc73, stronger effect = lower value 0.962 | locus YML016C, strain PPZ1, stronger effect = lower value 1.01 | locus YML032C, strain rad52, stronger effect = lower value 1 | locus YML120C, strain ndi1, stronger effect = lower value 0.998 | locus YML124C, strain tub3, stronger effect = lower value 0.992 | locus YMR058W, strain fet3, stronger effect = lower value 1 | locus YMR078C, strain ctf18, stronger effect = lower value 0.987 | locus YMR125W, strain sto1, stronger effect = lower value 0.993 | locus YMR129W, stronger effect = lower value 0.997 | locus YMR205C, strain PFK2, stronger effect = lower value 1.02 | locus YMR223W, strain ubp8, stronger effect = lower value 0.976 | locus YMR231W, strain pep5, stronger effect = lower value 0.997 | locus YMR307W, strain GAS1, stronger effect = lower value 1 | locus YNL067W, strain RPL9B, stronger effect = lower value 0.997 | locus YNL071W, strain lat1, stronger effect = lower value 0.978 | locus YNL183C, strain NPR1, stronger effect = lower value 0.938 | locus YNL209W, strain ssb2, stronger effect = lower value 0.985 | locus YNL233W, strain BNI4, stronger effect = lower value 1.01 | locus YNL248C, strain rpa49, stronger effect = lower value 0.97 | locus YNL250W, strain rad50, stronger effect = lower value 0.981 | locus YNL271C, strain bni1, stronger effect = lower value 0.985 | locus YNL298W, strain CLA4, stronger effect = lower value 0.984 | locus YNL307C, strain MCK1, stronger effect = lower value 0.98 | locus YNL322C, strain KRE1 (second series), stronger effect = lower value 1.01 | locus YNR049C, strain mso1, stronger effect = lower value 1 | locus YNR052C, strain pop2, stronger effect = lower value 0.979 | locus YOL006C, strain TOP1, stronger effect = lower value 1.03 | locus YOL012C, strain htz1 1.17 | locus YOL147C, strain pex11, stronger effect = lower value 0.986 | locus YOR001W, strain rrp6, stronger effect = lower value 0.989 | locus YOR061W, strain CKA2, stronger effect = lower value 1 | locus YOR069W, strain VPS5, stronger effect = lower value 1 | locus YOR070C, strain gyp1, stronger effect = lower value 0.987 | locus YOR080W, strain dia2, stronger effect = lower value 0.992 | locus YOR083W, strain WHI5, stronger effect = lower value 1.01 | locus YOR106W, strain vam3, stronger effect = lower value 0.98 | locus YOR136W, strain idh2, stronger effect = lower value 0.991 | locus YOR144C, strain elg1, stronger effect = lower value 0.992 | locus YOR184W, strain ser1, stronger effect = lower value 0.994 | locus YOR231W, strain MKK1, stronger effect = lower value 0.98 | locus YOR265W, strain rbl2, stronger effect = lower value 0.993 | locus YOR270C, strain vph1, stronger effect = lower value 0.86 | locus YOR290C, strain snf2, stronger effect = lower value 1.03 | locus YOR316C, strain cot1, stronger effect = lower value 0.981 | locus YPL051W, strain arl3, stronger effect = lower value 1.02 | locus YPL055C, strain LGE1, stronger effect = lower value 1.03 | locus YPL078C, strain atp4, stronger effect = lower value 0.985 | locus YPL106C, strain sse1, stronger effect = lower value 1.02 | locus YPL240C, strain hsp82, stronger effect = lower value 0.991 | locus YPL256C, strain CLN2, stronger effect = lower value 0.955 | locus YPR119W, strain clb2, stronger effect = lower value 0.982 | locus YPR141C, strain kar3, stronger effect = lower value 0.98 | locus YPR163C, strain tif3, stronger effect = lower value 0.981 | locus YPR167C, strain met16, stronger effect = lower value 0.983 | strain wtn01, stronger effect = lower value 1
